Values joined by “and” are separate entries in the source; they are usually repeats but may differ in a detail not shown here. Equal entries are not always repeated. Records with an inconclusive call do not appear. A number with no mark means an inactive call. Active and inactive are the calls of the source. Calls come from the whole dose curve; as a rule, active = well fitted inhibition curve with a large enough effect; inconclusive = small, poorly fitted or top-dose-only effect; inactive = flat fitted curve, though single readings scatter.
Test: P-glycoprotein substrates identified in KB-8-5-11 adenocarcinoma cell line, qHTS therapeutic library screen (AID 1346987); note: nearly all actives have a fitted effect of over 65% in size
Settings: KB-8-5-11 (P-gp overexpressing) viability, CellTiter-Glo, 72 h; series mostly up to 44.5 µM; activity change, negative = cytotoxicity: at the top concentration
Source text: The ATP-binding cassette transporters P-glycoprotein (P-gp) is known to limit brain penetration of many chemotherapy drugs. […] As such, we developed a high-throughput screen (HTS) to identify substrates of P-gp from a series of chemical libraries including the National Center for Advancing Translational Sciences Pharmaceutical Collection NPC, 2,816 compounds), testing a total of 10,804 compounds, most of which have known mechanisms of action. We used the CellTiter-Glo viability assay to test library compounds against the parental KB-3-1 human cervical adenocarcinoma cell line and the colchicine-selected sub-line KB-8-5-11 that over-expresses P-gp. KB-8-5-11 cells were also tested in the presence of a P-gp inhibitor (tariquidar) to assess reversability of transporter-mediated resistance. Of the tested compounds, a total of 90 P-gp substrates were identified including 55 newly identified P-gp substrates. Substrates were confirmed using an orthogonal killing assay against HEK-293 cells transfected with P-gp. As exemplars, we confirmed that […] (cyclin-dependent kinase inhibitor); AT9283, (Janus kinase 2/3 inhibitor); ispinesib (kinesin spindle protein inhibitor); gedatolisib (PKI-587, phosphoinositide 3-kinase/mammalian target of rampamycin inhibitor); GSK-690693 (AKT inhibitor); and KW-2478 (heat shock protein 90 inhibitor) were substrates , and direct ATPase stimulation was assessed. ABCG2 was also found to confer high levels of resistance to AT9283, GSK-690693 and gedatolisib, while ispinesib, AT7519 and KW-2478 were weaker substrates.
The HeLa derivative cell line, KB-3-1, and its colchicine-selected, P-gp-overexpressing subline, KB-8-5-11 were maintained in DMEM with 10% FCS and Pen/Strep with glutamine at 37 degree C in 5% CO2. For KB-8-5-11 cells, colchicine was added to the medium at a concentration of 100 ng/mL. HEK-293 cells transfected with empty vector (pcDNA) or vector containing human ABCB1 (MDR-19) or ABCG2 (R-5) have been described previously (Robey, Lin, Qiu, Chan & Bates, 2011) and were maintained in EMEM supplemented with 10% FCS, Pen/Strep and glutamine with 2 mg/ml G418 to select for the expression of the transporter. Cultures were confirmed to be free of mycoplasma infection using the MycoAlert Mycoplasma Detection Kit (Lonza, Walkersville, MD). For the screen, assay medium was identical to culture medium except for KB-8-5-11 where colchicine was excluded from the medium.
All cell lines were plated into 1536-well plates at 500 cells/well in 5 uL media. Compounds were then pinned in dose-response using a 1536-head pin tool (Kalypsis, San Diego, CA) and plates were incubated at 37 degree C in 5% CO2 for an additional 72 h. CellTiter-Glo reagent (Promega) was dispensed into the wells, incubated for 5 min and luminescence was read on a ViewLux instrument (Perkin-Elmer). Cytotoxic compounds were defined as those that yielded a curve class of -1.1, -1.2, -2.1, -2.2, -2.3, or -2.4, a maximum response of >50% and an AC50 of < 10 uM. Cherry-picked hits from screening analysis were tested with both the KB pair of cell lines, and the pcDNA (empty vector control) and MDR-19 (P-gp overexpressing) pair were tested, in the absence and presence of tariquidar.
% is set by controls: 0 for no effect and ±100 for the full control effect; potency is the fitted concentration of half-maximal effect.

Row | SMILES | activity change, negative = cytotoxicity [%] | Potency | outcome
1 | CCCCCCOC(=O)N=C(N)c1ccc(NCc2nc3cc(C(=O)N(CCC(=O)OCC)c4ccccn4)ccc3n2C)cc1 | 8.81 | – | –
2 | COc1ccc(CCN(C)CCCOc2ccc(S(=O)(=O)c3[nH]c4ccccc4c3C(C)C)cc2)cc1OC | -14.1 | – | –
3 | COC(=O)Nc1ccc(-c2nc(N3CCOCC3)c3cnn(C4CCN(C(=O)OC)CC4)c3n2)cc1 | – | 469 nM (active) and 1.46 µM (active) | –
4 | CCOC(=O)[C@@H](N)CCC(=O)N[C@@H](CSCc1ccccc1)C(=O)N[C@@H](C(=O)OCC)c1ccccc1 | 7.52 | – | –
5 | CCN1C[C@H](C)n2c(c(O)c3c(=O)n(Cc4ccc(F)c(Cl)c4)nc(C(=O)NC)c32)C1=O | -12.8 | – | –
6 | O=c1cc(-c2ccc(O)c(O)c2)oc2cc(O)cc(O)c12 | 5.31 | – | –
7 | Cc1ccc(NC(=O)Nc2cc(C(F)(F)F)ccc2F)cc1Nc1ccc2c(c1)NC(=O)C2=Cc1ccc[nH]1 | – | 10.5 µM (active) | –
8 | CC(C)Oc1cc(Nc2nc(N[C@@H](C)c3ccc(F)cn3)ncc2Cl)[nH]n1 | – | 4.69 µM (active) and 8.2 µM (active) | –
9 | C=C[C@@H]1CN2CCC1C[C@@H]2C(O)c1ccnc2ccc(OC)cc12 (stereo not given in full) | -13.2 | – | –
10 | CN(C)CCN(Cc1ccc(Cl)cc1)c1ccccn1 | – | inactive | –
11 | CN1C(=O)C[C@H](C(=O)N[C@@H](Cc2cnc[nH]2)C(=O)N2CCC[C@@H]2C(N)=O)NC1=O | 8.88 | – | –
12 | C[C@@]1(c2cc(-c3cncnc3)c(F)cc2F)CCSC(N)=N1 | – | inactive | –
13 | Cc1ccc2c(c1)c1c(n2CCc2ccc(C)nc2)CCN(C)C1 | -7.75 | – | –
14 | COC(=O)[C@H](c1ccccc1Cl)N1CCc2sccc2C1 | – | – | inactive
15 | NS(=O)(=O)c1ccc(Nc2nc(OCC3CCCCC3)c3[nH]cnc3n2)cc1 | – | inactive | –
16 | CCCCN(CCCC)CC(O)c1cc(Cl)cc2c1-c1ccc(Cl)cc1C2=Cc1ccc(Cl)cc1 (stereo not given) | 6.42 | – | –
17 | Cc1c(-c2cccc3c(CCCOc4cccc5ccccc45)c(C(=O)O)n(Cc4cccnc4)c23)c(COc2ccc(N3CCN([S+](=O)([O-])N(C)C)CC3)cc2)nn1C | -1.34 | – | –
18 | CC(C)=CCCC(C)=CCCC(C)=CCCC(C)=CCCC(C)=CCCC(C)=CCCC(C)=CCCC(C)=CCCC(C)=CCO | – | – | inactive
19 | C[C@]12CC[C@@H]3c4ccc(O)cc4CC[C@H]3[C@H]1[C@@H](O)[C@@H](O)[C@H]2O | 7 | – | –
20 | O=C(c1ccc(F)c(F)c1Nc1ccc(I)cc1F)N1CC(O)([C@H]2CCCCN2)C1 | – | 20.9 µM (active) | –

Row | SMILES | activity change, negative = cytotoxicity [%] | Potency | outcome
21 | CCCCC[C@H](O)C=C[C@H]1[C@H](O)CC(=O)[C@H]1CC=CCCCC(=O)O | – | – | inactive
22 | Cc1nc2c([nH]1)CCN(C(=O)c1ccc(NC(=O)c3ccccc3-c3ccccc3)cc1)c1ccccc1-2 | – | inactive | –
23 | Cc1cc2nc3c(=O)[nH]c(=O)nc-3n(CC(O)C(O)C(O)CO)c2cc1C (stereo not given) | – | – | inactive
24 | CNC1CCC(N(Cc2cccc(-c3ccncc3)c2)C(=O)c2sc3ccccc3c2Cl)CC1 (stereo not given) | – | 11.8 µM (active) and 20.6 µM (active) | –
25 | OC[C@H]1O[C@@H](O[C@H]2[C@@H](O)[C@@](O)(CO)O[C@@H]2CO)[C@H](O)[C@@H](O)[C@@H]1O | 1.15 | – | –
26 | Cc1ccccc1-n1c(Cn2nc(-c3cccc(O)c3)c3c(N)ncnc32)nc2cccc(C)c2c1=O | – | inactive | –
27 | COc1cc2nccc(Oc3ccc(NC(=O)Nc4ccc(F)cc4F)c(F)c3)c2cc1OC | – | 7.31 µM (active) | –
28 | Cn1cc(-c2ccc3nnc(Sc4ccc5ncccc5c4)n3n2)cn1 | -2.76 | – | –
29 | C[C@@H]1CCO[C@H]2Cn3cc(C(=O)NCc4ccc(F)cc4F)c(=O)c(O)c3C(=O)N12 | -21.2 | – | –
30 | O=C1C(c2c(O)[nH]c3ccccc23)=Nc2ccccc21 | – | inactive | –
31 | CC[C@]1(O)C[C@H]2CN(CCC3=c4ccccc4=N[C]3[C@@](C(=O)OC)(c3cc4c(cc3OC)N(C)[C@H]3[C@@](O)(C(N)=O)[C@H](O)[C@]5(CC)C=CCN6CC[C@]43[C@@H]65)C2)C1 | – | 1.48 µM (active) | –
32 | C[C@]12C=CC(=O)C=C1CC[C@@H]1[C@@H]2[C@@H](O)C[C@@]2(C)[C@@H]1CC[C@]2(O)C(=O)CO | – | – | inactive
33 | O=C(Nc1ccccc1)Nc1ccc(-c2ccc(C(=O)[C@H]3CCC[C@H]3C(=O)O)cc2)cc1 | – | – | inactive
34 | CCCCCOC(=O)Nc1nc(=O)n([C@@H]2O[C@H](C)[C@@H](O)C2O)cc1F (stereo not given in full) | 0.678 | – | –
35 | O=C(Nc1ccc(OC(F)(F)F)cc1)c1sccc1NCc1ccnc2ccccc12 | -22.6 | – | –
36 | C[C@@H](O)[C@H]1C(=O)N2C(C(=O)OCOC(=O)C(C)(C)C)=C(SC3CN(C4=NCCS4)C3)[C@H](C)[C@H]12 | 9.96 | – | –
37 | CCCCC(C)(C)[C@H](O)C=C[C@H]1[C@H](O)CC(=O)[C@H]1CC=CCCCC(=O)O | 6.5 | – | –
38 | CC1CCN(c2cc(N3CCN(C)CC3)ccc2NC(=O)c2cc(C#N)c[nH]2)CC1 | – | inactive | –
39 | Cc1cnc(-c2cc(N3CCN(C(=O)CCS(C)(=O)=O)CC3)ncc2Cl)c(C)c1 | – | inactive | –
40 | CC(C)c1onc(-c2c(Cl)cccc2Cl)c1COc1ccc(C=Cc2cccc(C(=O)O)c2)c(Cl)c1 | -6.57 | – | –

Source: PubChem BioAssay (NCATS)
